# Test results: PubChem BioAssay (NCI)
# The panel holds about 83,000 compounds, 20% with a hit somewhere; the sample as a whole holds those more often.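 Values shown are percent growth following 48 h exposure of cells in 96-well plates to a single concentration of compound; below 10 was considered active.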 The source made the active and inactive calls.
# Tested on: OVCAR-3 ovarian
# Assay: NCI-60 one-dose screen, 48 h (100 = growth as untreated, 0 = no growth, -100 = all killed)
# Conditions: 10 µM
# Experimental: Growth inhibition of the OVCAR-3 human tumor cell line is measured as a screen for anti-cancer activity. Cells are grown in 96 well plates and exposed to the test compound for 48 hours. Compounds are tested at a single concentration, which is 10^-5 M for most compounds. The reported endpoint is percent growth (GI% or GIPRCNT), where numbers from 0 - 100% represent growth inhibition, and numbers from -100% - 0 represent cell death. For example, a value of 40 represents 60% growth inhibition. A value of 0 means no net growth occurred over the course of the experiment. A value of -40 indicates 40% of cells at the beginning of the experiment died by the end of the experiment. A value of -100 means all cells are dead at the end of the experiment.
# NCI-60 Human Tumor Cell Lines Screen was performed using the standard one-dose NCI protocol, which is described in more detail at https://dtp.cancer.gov/discovery_development/nci-60/default.htm.
# Compounds with GIPRCNT values below 10 were considered active. Activity score was based on GIPRCNT using the following formula: […]
# Score is 0 for GIPRCNT values of 100 or above, 50 for GIPRCNT values of 0, and 100 for GIPRCNT values of -100.
row,Compound,growth
1,Cc1cc(=O)[nH]c(NN=C2CCCC2)n1,110% (inactive)
2,COc1cc(CCN=Cc2ccccc2O)c([N+](=O)[O-])cc1OC,101% (inactive)
3,Oc1ccccc1O,92.3% (inactive)
4,COc1cc2cc(c1Cl)N(C)C(=O)C[C@H](OC(=O)[C@H](C)N(C)C(C)=O)[C@]1(C)O[C@H]1[C@H](C)[C@@H]1C[C@@](O)(NC(=O)O1)[C@H](OC)C=C/C=C(\C)C2,-42.8% (active)
5,Cc1ccncc1C(N)=O,90.6% (inactive)
6,COC(=O)C(O)c1ccccc1 (stereo not given),104% (inactive)
7,Oc1ccc(O)cc1,109% (inactive)
8,C/C(=N/NC(N)=O)c1ccco1,104% (inactive)
9,CS(=O)CC1=NC(=N)N=C1CS(C)=O (stereo not given),118% (inactive)
10,O=C(O)c1ccnc(Br)c1,112% (inactive)
11,O=C(O)C(O)c1ccccc1 (stereo not given),112% (inactive)
12,NCCCN,111% (inactive)
13,CC(=O)OCC(=O)[C@@]1(O)CC[C@H]2[C@@H]3CC[C@@H]4C[C@H](O)CC[C@]4(C)[C@H]3C(=O)C[C@@]21C,122% (inactive)
14,CCOC(=O)/C(=C/c1ccc(OC)cc1)N(CC)CC,106% (inactive)
15,CCN(CC)c1ccc2nc3ccc(=[N+](CC)CC)cc-3oc2c1,-7.91% (active)
16,Nc1ccc(N=Nc2ccc(O)cc2)c(N)n1,73.4% (inactive)
17,CC1(O)OC(COc2ccc(Cl)cc2)COC1O (stereo not given),116% (inactive)
18,Cc1c(C(=O)O)c(=O)n(-c2ccccc2)n1C,141% (inactive)
19,O=C(/C=C\c1ccc(O)cc1)c1ccccc1,96% (inactive)
20,C/C(=C\c1ccc([N+](=O)[O-])cc1)C(=O)O,110% (inactive)

row,Compound,growth
1,C=C[Si](OC(C)=O)(OC(C)=O)OC(C)=O,108% (inactive)
2,CN(C)c1ccc2oc(=O)c3ccccc3c2c1,103% (inactive)
3,O=C(NN=C1CCCCC1)C(=O)NN=C1CCCCC1,123% (inactive)
4,CN1C(=O)CN2CCc3ccccc3C2c2cc(Cl)ccc21 (stereo not given),103% (inactive)
5,C=CC[N+](C)(C)C,118% (inactive)
6,CN(C)CCC(=O)c1ccc(O)cc1,97.4% (inactive)
7,Cc1cc(NC(=O)CSCC(=O)O)no1,123% (inactive)
8,COc1ccc(C2OC(N)=C(O)C2=O)cc1OC (stereo not given),114% (inactive)
9,c1c(-c2cc(C3CC3)[nH]n2)n[nH]c1C1CC1,117% (inactive)
10,COc1ccc(C2(O)CCCCC2)cc1,116% (inactive)
11,O=[N+]([O-])c1ccc(-c2noc(-c3cccs3)n2)cc1,106% (inactive)
12,CC1=CC(=O)c2ccccc2C1=O,113% (inactive)
13,CCOC(=O)c1[nH]c(C)c(C(C)=O)c1C,95% (inactive)
14,COC1=CC(=O)c2nc(Cl)ccc2C1=O,-2.3% (active)
15,Nc1ccc(N=Nc2ccc(S(=O)(=O)O)cc2)c2ccccc12,99% (inactive)
16,C=CCc1cc(C(C)=O)cc(OC)c1O,106% (inactive)
17,CCCCC1C(=O)N(c2ccccc2)N(c2ccccc2)C1=O,115% (inactive)
18,CCCCCCCCO,107% (inactive)
19,N#CCCN(CCCN1CCOCC1)CN1C(=O)c2ccccc2C1=O,120% (inactive)
20,CCC(O)CC(CC)CO (stereo not given),130% (inactive)
